# Bioassay records: PubChem BioAssay, The Scripps Research Institute Molecular Screening Center
# DAX1 inh-1: inhibits human nuclear receptor DAX1 | inhibition, % at 6.75 µM | 340,000 compounds, 0.99% hits | P51843 | HEK293 Gal4-DAX1 luciferase reporter, luminescence;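 active = inhibition above the mean over all tested compounds plus 3 SD, cut at about 4.2% in these data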;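 also: 0% = DAX1-transfected cells with DMSO and 100% = empty-vector control cells with DMSO; inhibition shows as a rise in luminescence from relieved DAX1 repression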
# Target sequence (P51843 207-470 limits assumed): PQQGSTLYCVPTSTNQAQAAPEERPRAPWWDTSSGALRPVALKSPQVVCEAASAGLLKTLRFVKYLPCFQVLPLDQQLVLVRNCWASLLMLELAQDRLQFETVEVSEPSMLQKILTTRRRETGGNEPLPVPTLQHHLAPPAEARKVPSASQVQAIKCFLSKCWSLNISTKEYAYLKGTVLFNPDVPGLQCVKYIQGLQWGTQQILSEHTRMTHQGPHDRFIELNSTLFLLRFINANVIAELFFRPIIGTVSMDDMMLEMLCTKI
# hcDAF12 agonist: activators of H. contortus DAF-12 nuclear receptor | HEK293 hcDAF-12 lit1-tk-luc reporter, luminescence; 0% DMSO, 100% Δ7-dafachronic acid | activation, % at 6.8 µM | 370,000 compounds, 1.4% hits | AID 652067;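 active = activation above the mean of all tested compounds plus 3 SD, cut at about 5.5% in these data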;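 also: 100% = response to 3 µM Δ7-dafachronic acid high control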
# hgDAF-12 ag: activates the H. glycines DAF-12 receptor ligand-binding domain; activation, % at 6.8 µM; HEK293 GAL4-hgDAF12 UAS-luciferase reporter, agonist luminescence; normalized to butyrate control; 370,000 compounds, 1.8% hits; AID 687014;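 active = activation above a cutoff set at the mean of all screened compounds plus 3 SD, cut at about 10% in these data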;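 also: 0% = DMSO wells and 100% = sodium butyrate wells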
# SMARCA2 activ: SMARCA2 function activation, primary screen; MG213 cells, MMTV-luciferase reporter, dexamethasone, overnight; activation, % at 9.1 µM; 370,000 compounds, 1% hits; in the data active = activation above about 7.8%;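 also: 0% = vehicle wells and 100% = reference activator wells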
# DAX1 inh-2: blocks DAX1 repression of SF-1 activated StAR promoter. HEK293T StAR-luciferase reporter, SF-1/DAX-1 repression relief. inhibition, % at 6.8 µM. 370,000 compounds, 1.1% hits;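 active = inhibition above the mean over all tested compounds plus 3 SD, cut at about 3.6% in these data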;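 also: 0% = DAX-1 cells with DMSO and 100% = cells lacking DAX-1 with DMSO; higher inhibition means more luminescence from relief of DAX-1 repression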
# ssDAF12 agonist: S. stercoralis DAF-12 activation, primary screen. 370,000 compounds, 1% hits. HEK293 ssDAF-12/GRIP1 lit1-tk-luc reporter, luminescence; % of 3 µM dafachronic acid response. AID 652126. activation, % at 6.8 µM;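 active = activation above the mean over all tested compounds plus 3 SD, cut at about 0.9% in these data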;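 also: 0% = DMSO-only wells and 100% = 3 µM delta7-dafachronic acid wells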
# * marks the source's active call; other numbers are inactive results; · = not tested or not shown. A selection: hits, their analogues and other compounds. The true share with any hit is near 4.8%.
SMILES,DAX1 inh-1,hcDAF12 agonist,hgDAF-12 ag,SMARCA2 activ,DAX1 inh-2,ssDAF12 agonist
O=C(COC(=O)c1ccc(Cl)c(S(=O)(=O)NCc2ccccc2)c1)NCC1CCCO1 (stereo not drawn),-1,0,-2,0,-1,-1
CCCCNS(=O)(=O)c1ccc(NC(=O)Cc2ccccc2[N+](=O)[O-])cc1,0,1,0,-1,-1,2.0*
O=C1NC2(CCCCC2)C(=O)N1c1cccc(Cl)c1,0,-1,2,-3,0,-1
COc1ccc(C2(C)NC(=O)N(CC(=O)Nc3ccc4c(c3)OCO4)C2=O)cc1OC (stereo not drawn),-1,0,-1,1,0,-1
O=C(Nc1ccc(F)cc1)c1nc[nH]c1C(=O)O,4.3*,0,2,0,1,-1
COc1ccc(NC(=O)CSc2nnc(CNC(=O)COc3ccc(Cl)cc3)o2)cc1,0,1,13*,-1,0,-2
O=C(CSc1nnc(Cc2cccs2)n1-c1ccc(Cl)cc1)Nc1ccc(OCc2ccccc2)cc1,·,0,-3,-5,-2,-2
Cc1ccc(C2Nc3ccccc3C(=O)N2CCCN2CCOCC2)cc1 (stereo not drawn),2,4,1,-3,0,0
O=C(Nc1ccc2c(c1)OCCO2)c1cc2sccc2n1Cc1ccccc1,-2,-5,-9,-4,-3,-2
NNc1nc2c(-c3cccc(C(F)(F)F)c3)nnn2c2ccccc12,0,6.5*,-2,-3,0,0
c1ccc(N2CCN(c3nccn4ccnc34)CC2)nc1,·,5,10,1,4.0*,1
O=C(NC1CC1)c1ccc(F)cc1Cl,1,-1,0,0,0,1.0*
CCOc1ccc(NC(=O)c2ccccc2NC(=O)CNC2CCCC(C)C2C)cc1 (stereo not drawn),1,-2,3,-1,2,-1
Clc1ccc(OCc2nc(-c3ccncc3)no2)c(Cl)c1,2,6.1*,12*,-1,3,1
CCOC(=O)N1CCC(NC(=O)CCCN2C(=O)CSc3ncccc32)CC1,2,0,3,0,0,-1
Cc1ccc(NCc2ccc(O)c3ncccc23)cc1C,-1,-2,-2,4,0,1.9*
Cc1ccc(Nc2nc(N)nc(CSC(=S)N3CCOCC3)n2)cc1,0,2,9,1,2,0
CCn1c(CC(=O)Nc2ccc(F)cc2)nnc1SCC(=O)NC1CCCC1,4.8*,1,-2,0,0,-1
O=C(CCN1CCC(c2ccccc2)C1)c1cccs1 (stereo not drawn),0,-1,-1,-3,0,-1
COc1cccc(OCc2cc(C(=O)N(C)Cc3nc(C)cs3)no2)c1,2,2,6,3,4.5*,0
CNc1ccc(/C=C/C(=O)c2ccc(C)cc2)cc1[N+](=O)[O-],-1,-3,-3,-1,0,-2
CCCCN1C(=O)/C(=C2\SC(N3CCOCC3)=NC2=O)c2ccccc21,0,5.9*,2,-1,0,0
O=C(CNc1ccc2ccccc2c1)N/N=C/c1ccc(C(=O)O)cc1,2,5,5,1,0,-1
NC(=O)C1CC(=O)N(c2ccc(OCc3ccc(F)cc3)cc2)C1 (stereo not drawn),4.7*,1,10,6,1,0
CC(=O)Nc1ccc(Nc2cc(C)nc3c(-c4ccc(Cl)cc4)c(C)nn23)cc1,-1,-2,-2,7.9*,0,-1
SMILES,DAX1 inh-1,hcDAF12 agonist,hgDAF-12 ag,SMARCA2 activ,DAX1 inh-2,ssDAF12 agonist
CCN(CC)CCCNC(=O)Cc1c(C(=O)O)n(C)c2ccccc12,1,1,0,-4,-1,-1
O=C(Nc1ccccc1F)c1ccc(OCc2ccccc2)cc1,1,6,11*,1,2,0
O=C(O)CCC(=O)NNc1ncnc2ccccc12,3,0,-5,-2,-1,-1
COC(=O)c1scc(C)c1N/N=C(\C)c1ccc(F)cc1,0,4,1,-3,1,1.0*
O=[N+]([O-])c1ccc(-c2cn3ccccc3n2)cc1,·,2,7,7,2,0
COC(=O)C[C@H]1CC[C@H]2[C@H](COc3ccc(NC(=O)Nc4ccccc4F)cc3C(=O)N2C)O1,·,-1,-2,7.9*,-1,-1
CC(C)NC(=O)/C(C#N)=C/c1ccc(N(C)C)o1,5.0*,-1,3,0,0,-2
Cc1nc(C(F)(F)F)ccc1C(=O)N1CCC1(C)C(=O)NS(=O)(=O)c1ccc2c(c1)CCO2 (stereo not drawn),·,0,2,-2,2,-2
Cc1cc(C)nc(/N=C(\N)N2CCc3ccccc32)n1,1,1,11*,6,1,-1
S=c1nc[nH]c2c1[nH]c1ccc(Cl)cc12,5.1*,0,-5,-3,-1,0
COc1cc2oc3ccccc3c(=O)c2cc1OC,1,·,·,·,·,·
CN(Cc1ccc(Cl)s1)C(=O)CN1C(=O)N(C)C2(CCCCC2)C1=O,0,-1,2,0,0,-1
COCCNC(=O)CCC(=O)NNc1nc2ccccc2c2nc(C)nn12,0,-1,0,1,0,-1
O=C(Nc1ccc(F)cc1)Nc1c(-c2ccc(F)cc2)nc2ncccn12,·,1,1,-1,0,1.8*
O=C(Nc1ccccc1Cl)c1cccs1,1,0,2,1,0,-1
COC(=O)C(C)N1C(=O)S/C(=C\c2cc(C)n(-c3ccccn3)c2C)C1=O (stereo not drawn),0,0,11*,3,1,0
COc1ccc(C)cc1S(=O)(=O)NNc1nc(C)cc(C)n1,1,1,-7,-3,-1,-1
CCOc1ccc(S(=O)(=O)N2CCC(C(=O)NCC3CCCO3)CC2)cc1C (stereo not drawn),3,-3,-1,1,0,-1
O=C(CSc1cc(Cl)ccc1Cl)NC1CCCC1,5.4*,-1,1,-3,0,0
COc1ccc(C2c3[nH]c4ccccc4c3CCN2C(=O)Cc2nonc2C)c(F)c1 (stereo not drawn),0,5.7*,9,6,1,0
CCCCn1c(N)c(N(Cc2ccccc2OC)C(=O)C(C)Oc2ccc(Cl)cc2)c(=O)[nH]c1=O (stereo not drawn),-1,0,3,0,0,-1
COc1ccc(C(=O)/C=C/c2ccc(OCc3ccccc3)cc2)cc1CSCC(=O)O,0,-1,1,-1,-3,-1
CC(C)(C)c1ccc(OCc2nc(-c3ccccn3)no2)c(Br)c1,2,3,11*,3,3,0
CC1(c2ccccc2)CC(c2ccccc2)=Nc2ccccc2N1 (stereo not drawn),4,·,·,·,·,·
O=C(c1ccc(-c2ccccc2)cc1)N1CCN(c2ccccc2)CC1,4.8*,1,5,4,0,1
